# The OligoGym collection
# Target: TM4SF4
# Assay: pooled miR-30 sensor sort-seq; sequence = guide strand
# Conditions: shRNA
# Also: reference of the scale not given here.
row,Sequence,sensor-assay potency score (higher = more potent)
1,ATTGAGATAATCCCCGTCGTGG,-0.0711
2,TTGACCACCTGGATGGCGCAGA,-0.376
3,TCGTGGAGGTGAACATCGCAAA,-1.55
4,TTGTTGATTGAAATGGCTGAGA,-0.818
5,TTTTCTAAGCTTTATCAGCTAG,-0.744
6,TTGTCATCTATCACTTTTCCTC,-0.799
7,AAGATCATCAAGACACCGCTTC,0.685
8,AACATCGCAAATCGCTTCCCAC,-1.03
9,TAAACGAGTATCCAGCTCCCAA,-1.07
10,TTTGAAAATAACAAAATTCTAA,-0.879

# Target: TM7SF2
# Assay: as above
# Conditions: shRNA
row,Sequence,sensor-assay potency score (higher = more potent)
1,AGATGTAGTAACCAGTAGCATT,-2.06
2,TATTTGAAGTCGAAGAAACAGA,-0.986
3,TTCATGTAGAGAAAGAGGCTGA,0.647
4,TACTTCTGCAGGCACTGCCGCT,-1.41
5,TTTCGGAAAGTGTTTTTCTGGG,-0.966
6,TCATGTGTGATATCCATGGTGG,-0.309
7,TTGTCCTTCAATTCCTGCCCCT,-0.137
8,TTGATGAGGCAGATGACAGAGG,-0.497
9,TAGAGATGGTCTCAAGCCCAGC,-1.47
10,TTTGAAGTCGAAGAAACAGATA,-1.28
11,TTGAGTCCCAAGTGTGTCGAGG,-0.705

# Target: TMCC3
# Assay: as above
# Conditions: shRNA
row,Sequence,sensor-assay potency score (higher = more potent)
1,TTTGACCTTGTGGAAGTCCAGG,-0.907
2,TATTTTATTCTTGCTAGTCTTT,-0.521
3,TTATTGAAAACGAACACAGGTG,-0.162
4,TTAAAGTGTAACAAAACCCCTC,-0.0862
5,TTGTTCACGATGGTAGCGCTGC,-0.609
6,TTGCTTGATACGTCCCGCCTGC,-0.167
7,TACCTTTAGAATTTTTTGCTTC,-0.127
8,TTGCACTTAATTTGAATCCAGG,-0.313
9,TTGAAAACGAACACAGGTGGAG,0.022
10,TTCTCTCTTAAACTGCACCTTC,0.0499
11,TAATGTTAAAGTCACAGTCTGA,-0.348
12,TTGGGTATCCTTGATCTCCCTC,0.381

# Target: TMCO6
# Assay: as above
# Conditions: shRNA
row,Sequence,sensor-assay potency score (higher = more potent)
1,TGCAACATTGCACAGAACTGTG,-0.739
2,AACACGCTCATCTCTGAGCTGC,-0.789
3,AACATTTGTAGCATGTGCTGAG,0.662
4,TTTCTCAGCAGCCTCTTGCTGA,-0.697
5,TTGCAACATTTGTAGCATGTGC,-0.588
6,TTCCTCAGCCTGTAGAAGCTGG,-0.621
7,ATACACACGATCCTGGAGCTGG,-0.0753
